Screening data (PubChem)
Pf growth 96h: inhibits malaria parasite growth, 96 h | actives 6.9% (n = 320,000) | P. falciparum luciferase reporter growth, 96 h | Potency, µM (highest dose often 28.7 µM), usual class: inhibitors | AID 504834; active means well fitted inhibition curve with a large enough effect; inconclusive means small, poorly fitted or top-dose-only effect, or another doubt; inactive means no such curve, though single readings can be large or run the other way
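Parasite growth measured via integrated firefly luciferase reporter in P. falciparum. Infected erythrocytes at 2% hematocrit, 0.05% parasitemia final were treated 96 hours at 37 C under 5% CO2, and luminescence was read.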
CHX counter: counter-screen for Shiga toxin inhibitors: cycloheximide protein synthesis inhibition. max response, %. cell reporter, cycloheximide protein synthesis inhibition counterscreen. AID 2314. actives 12% (n = 300,000); in the data active means max response mostly above about 13%, no sharp cut-off; inactive means mostly below about 14%; further: read at 38.3 µM for the half of the compounds with a filed dose
Pf growth 48h: inhibits P. falciparum growth in the first generation, 48 h. actives 5.9% (n = 310,000). Potency, µM (top dose mostly 28.7 µM), actives largely listed as inhibitors. P. falciparum luciferase growth in erythrocytes, 48 h. AID 504832; active means well fitted inhibition curve with a large enough effect; inconclusive means small, poorly fitted or top-dose-only effect, or another doubt; inactive means no such curve, though single readings can be large or run the other way
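Luciferase-expressing parasites in RBCs, 2% Hct / 0.1% parasitemia final; RPMI 1640 + 0.5% Albumax; 37 C, 5% CO2, one generation; luminescence read-out, lower signal = inhibition.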
SARS PLP yeast: SARS-CoV PLP inhibition in yeast; S. cerevisiae expressing SARS-CoV PLpro, growth rescue; Potency, µM (series often up to 32.9 µM), actives largely listed as activators; actives 0.19% (n = 330,000); AID 485353; further: nearly all actives have a fitted effect of over 55% in size
Shiga toxin inh: Shiga toxin inhibition | Vero cells, Shiga toxin protein synthesis inhibition reporter | AID 2315 | actives 9.2% (n = 290,000) | inhibition, % at 38.7 µM; in the data active means inhibition mostly above about 28%, no sharp cut-off; inactive means mostly below about 43%
NS1 inh: blocks influenza NS1 protein function; actives 0.4% (n = 270,000); Potency, µM (top dose mostly 46.1 µM); further: actives are rising curves; nearly all actives have a fitted effect of over 50% in size
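Growth recovery, yeast-based: influenza A NS1 expressed in S. cerevisiae causes slow growth, and suppressors are detected by OD600. The parent strain without NS1 is used as positive control.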
Each line names hits and unclear results; the compound was inactive in the other large screens. Only some compounds are listed: those with a hit (about 21% of all), similar ones and a draw of the others. Unless noted, the call rests on the fitted dose curve.

O=C(Nc1ccc2c(c1)CCC2)c1c(F)cccc1Cl	CHX counter 54.4, Shiga toxin inh 111.9 (no result: NS1 inh)
Cc1cccc(NC(=O)CSc2nc(N)c(NC(=O)c3cccs3)c(=O)[nH]2)c1C	none
COc1ccc2ccccc2c1C(=O)/C=C\c1ccoc1	Pf growth 96h inconclusive (no result: SARS PLP yeast)
CS(=O)(=O)N1CCCC(C(=O)NCc2cccs2)C1 (stereo not given)	Pf growth 96h 5.9µM
COc1nc(C)ccc1-c1noc(-c2ccco2)n1	CHX counter 39, Shiga toxin inh 81 (no result: Pf growth 96h)
C/C(CC(=O)Nc1ccc(Cl)cc1)=N\NC(=O)C(=O)N1CCCCC1	CHX counter 16, Shiga toxin inh 52
CC(C)c1ccc2[nH]c3nc(SCC(=O)N4CCOCC4)nnc3c2c1	Pf growth 96h inconclusive (no result: NS1 inh)
CC(C)(C)c1ccc(Cn2nnc3c(=O)[nH]c(C4CCN(C(=O)c5ccco5)CC4)nc32)cc1	Pf growth 48h 6.6µM, NS1 inh inconclusive
COc1cc(NC(=O)CSc2nc3[nH]ncc3c(=O)n2-c2ccc(Cl)cc2)cc(OC)c1	Pf growth 48h inconclusive, SARS PLP yeast inconclusive
Cc1ccc2nc(Nc3nc(C)cc(C(F)(F)F)n3)nc(C)c2c1	Pf growth 96h 5.2µM, Pf growth 48h inconclusive
C=CCn1c(C)cc(C(=O)COc2nncc3ccccc23)c1C	CHX counter 68.9, Shiga toxin inh 159.0 (no result: Pf growth 48h)
C[C@H](CO)N1C[C@H](C)[C@@H](CN(C)C(=O)Nc2ccccc2)Oc2c(NS(=O)(=O)c3cccs3)cccc2C1=O	none (no result: Pf growth 96h, CHX counter, Pf growth 48h, Shiga toxin inh, NS1 inh)
Cc1nc(C(=O)N(C)C)nn1-c1cc(Cl)cc(Cl)c1	none
CC(Sc1nnc2n1CCCCC2)C(=O)Nc1cccc(S(=O)(=O)N2CCOCC2)c1 (stereo not given)	none (no result: CHX counter, Shiga toxin inh, NS1 inh)
COc1ccc(C(=O)N2CC3(C)CC2CC(C)(C)C3)cc1 (stereo not given)	Pf growth 48h inconclusive (no result: SARS PLP yeast)
CCOCCCn1cc(C(=O)c2cc(Br)ccc2O)cc(C#N)c1=O	Pf growth 96h inconclusive, Pf growth 48h 5.2µM (no result: NS1 inh)
Cc1[nH]cnc1CSCCN	none (no result: Pf growth 48h)
CC1CCN(S(=O)(=O)c2ccc(NC(=O)c3cccs3)cc2)CC1	Pf growth 48h 4.7µM
COc1ccc(COCC(CC(C)C)N2CCN(C(=O)c3cccc(C(F)(F)F)c3)CCC2=O)cc1 (stereo not given)	Pf growth 96h inconclusive, Pf growth 48h 10.4µM
Cc1cc(Cn2nnc(-c3ccc(Br)cc3)n2)cc(C)c1O	Pf growth 48h inconclusive (no result: CHX counter, Shiga toxin inh, NS1 inh)
CN(C)CCCN(C(=O)c1ccco1)c1nc(-c2ccc(Cl)cc2)cs1	none
Nc1c(C(=O)Nc2ccc(F)cc2)nnn1-c1cccc(C(F)(F)F)c1	Pf growth 96h 9.3µM, CHX counter 15 (no result: NS1 inh)
CCOC(=O)N1CCN(C(=O)c2ccc(N(Cc3ccccc3Cl)S(C)(=O)=O)cc2)CC1	none
CC(C)n1cc(C(=O)c2cc(Br)ccc2O)cc(C#N)c1=O	Pf growth 96h 2.6µM (no result: Pf growth 48h)
O=C(NCCC(c1ccccc1)c1ccco1)c1cccs1 (stereo not given)	Pf growth 96h inconclusive, CHX counter 38.3, Pf growth 48h inconclusive, Shiga toxin inh 118.0
Cc1cccc(NC(=O)C2c3ccccc3Oc3ccccc32)n1	Pf growth 48h inconclusive
Cc1ccc(CCC(=O)Nc2nccs2)o1	none
CCCCC(=O)Nc1ccc(NC(=O)C(C)C)cn1	CHX counter 26, Shiga toxin inh 73 (no result: Pf growth 96h)
COc1ccccc1NC(=O)Nc1ccc2c(c1)CCC2	CHX counter 53, Shiga toxin inh 65
CCOC(=O)c1ccc(CC2S/C(=C(\C#N)C(C)=O)NC2=O)cc1 (stereo not given)	Pf growth 96h inconclusive (no result: Pf growth 48h)
CCC(=O)N1CCc2cc(S(=O)(=O)CCC(=O)NCc3ccco3)ccc21	Pf growth 96h inconclusive (no result: NS1 inh)
CN(CC(=O)Nc1ccc(S(=O)(=O)N2CCOCC2)cc1)Cc1ccc(F)cc1	Pf growth 96h 13µM, Pf growth 48h inconclusive (no result: CHX counter, Shiga toxin inh, NS1 inh)
CC(C)=N/N=C1\NC(=O)C(C)S1 (stereo not given)	Pf growth 96h 1.2µM, CHX counter 29, Pf growth 48h 4.7µM
O=C(NCC1CCCO1)c1ccccc1-c1nc(-c2ccccc2F)no1 (stereo not given)	SARS PLP yeast inconclusive
COc1ccc(Cl)cc1NC(=O)CN(C)C(=O)c1cccc2cccnc12	none (no result: Pf growth 96h, CHX counter, Pf growth 48h, Shiga toxin inh, NS1 inh)
CC(=C\c1ccccc1)/C=C1/SC(=S)N(CCCC(=O)O)C1=O	Pf growth 96h inconclusive, Pf growth 48h 8.3µM
NC(=O)C1(N2CCCCC2)CCN(C(=O)c2ccc(C#CC3(O)CCCCC3)cc2)CC1	Pf growth 96h inconclusive (no result: Pf growth 48h)
COc1ccc(-c2noc(C3CCCN(C(=O)Nc4ccccc4)C3)n2)cc1 (stereo not given)	none
CN(C)c1cccc(C(=O)N2CCCC(CCC(=O)N3CCN(c4ccccn4)CC3)C2)c1 (stereo not given)	Pf growth 48h inconclusive
CCc1nnc(NC(=O)CSc2ncc(-c3ccccc3)n2CC)s1	none (no result: Pf growth 96h, Pf growth 48h)
Cc1c(NC(=O)c2ccc(-c3ccccc3)cc2)cccc1C(=O)O	CHX counter 35, Shiga toxin inh 66
O=C(Nc1ccc(F)cc1)c1nsc(Cl)c1Cl	CHX counter 29, Pf growth 48h inconclusive, Shiga toxin inh 68
COc1cccc(/C=N/NC(=S)Nc2cccnc2)c1	none
Cc1nc(-c2ccccc2)sc1C(=O)/C=C/c1ccc(Cl)cc1	Pf growth 96h inconclusive, Pf growth 48h inconclusive
CCOc1ccc(N(CC(=O)NC2CCCCC2C)S(=O)(=O)c2c(C)noc2C)cc1 (stereo not given)	Pf growth 96h inconclusive, CHX counter 14, Pf growth 48h inconclusive
OC(c1ccccc1)(C1CCCCC1)C(CN1CCOCC1)c1ccccc1 (stereo not given)	Pf growth 48h 2.9µM
COc1ccc(-c2csc(N(C)C(=O)c3ccco3)n2)cc1	CHX counter 37 (no result: Shiga toxin inh)
O=C(O)COc1ccc(/C=C/C(=O)c2ccc(C3CCCCC3)cc2)cc1	Pf growth 96h inconclusive, CHX counter 26, Pf growth 48h inconclusive, NS1 inh inconclusive
CCOCC(=O)N1CCN(c2ccc(F)cc2)CC1	none
O=C(Cc1ccc(S(=O)(=O)N2CCCCC2)cc1)NCc1ccc(Cl)cc1	Pf growth 48h inconclusive (no result: CHX counter, Shiga toxin inh, NS1 inh)
CC(=O)c1ccc(OCc2cc(C(=O)NC3CCCCC3)no2)cc1	CHX counter 31, Shiga toxin inh 76
COc1ccc(N(C(=O)CS(=O)CC(=O)Nc2ccc(F)cc2)C(C(=O)NC2CCCCC2)c2cccs2)cc1 (stereo not given)	Pf growth 96h inconclusive
CN(C)CCN(C(=O)c1ccc2c(c1)CCCC2)c1nc2cc3c(cc2s1)OCCO3	none
O=C(O)C1=C(C(=O)Nc2ccc(F)c(Cl)c2)CCCC1	none
O=C(COc1ccccc1F)N1CCCc2ccccc21	CHX counter 22 (no result: Shiga toxin inh)
COc1ccccc1N1CCN(C(=O)c2cc3c(s2)CCCCC3)CC1	Pf growth 96h inconclusive, Pf growth 48h inconclusive
C/C(=N/Nc1nc(C)cc(-c2ccccc2)n1)c1ccco1	CHX counter 20.8 (no result: Pf growth 96h)
Cc1cc(C)c(S(=O)(=O)c2ccccc2C)c(SCC(C)C)n1	Pf growth 96h 12µM, Pf growth 48h inconclusive
Cc1cc(C)c(C(=O)COC(=O)C2CC3CCCC(C2)C3=O)c(C)c1 (stereo not given)	Pf growth 48h inconclusive (no result: CHX counter, Shiga toxin inh, NS1 inh)
Cc1ccc(OCCNC(=O)c2cc(C(=O)NCCOc3ccc(C)cc3)cc([N+](=O)[O-])c2)cc1	Pf growth 96h 1.17µM, Pf growth 48h 11.7µM, NS1 inh inconclusive
CCOc1cc(/C=C2\N=C3CCCCCN3C2=O)ccc1O	CHX counter 35.9, Shiga toxin inh 97.2
Nc1ccc2ncccc2c1	Pf growth 96h inconclusive, CHX counter 48, Pf growth 48h inconclusive, Shiga toxin inh 136
